# From the supplement of paper PMC4371806
# The full ranking holds about 1,600 compounds; the median of “plate-normalized OD600 growth (mean of duplicates)” is about 0.31, and the lowest 2% start at about 0.23. What follows is part of a selection rich in the lowest values, with near analogues and random picks from the rest.
# System: Escherichia coli BW25113
# Experiment: plate-normalized OD600 growth (mean of duplicates) (OD600 (normalized)); higher = more growth (less inhibition)
# Details: 10 µM
# Procedure: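 E. coli BW25113 in LB (100 µl, 96-well, no shaking) was exposed to 10 µM of each compound (here the ChemBridge subset of a ~30,000-member library) and grown at 37°C for 24 h or 15°C for 48 h, in duplicate. Growth was read as OD600 and the duplicate ODs were normalized across screening plates to correct plate-to-plate variation.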
Compound,"plate-normalized OD600 growth (temperature: 15°C, 48 h)","plate-normalized OD600 growth (temperature: 37°C, 24 h)"
O=[N+]([O-])c1ccc(N2CCN(Cc3ccc(Br)s3)CC2)cc1,0.242,0.58
c1ccc(CN2C3=NCCCN3c3ccccc32)cc1,0.249,0.625
C1CCCC(NCCN2CCCCC2)CCC1,0.234,0.588
CCN(CCN(C)C)C1CCCCCC1,0.26,0.618
O=C(CN1CCCCC1)NC12CC3CC(CC(C3)C1)C2,0.274,0.65
O=C(O)Cn1c2ccccc2c2cc([N+](=O)[O-])ccc21,0.226,0.625
COc1ccc(CN2CCCN(C)CC2)cc1Br,0.229,0.632
O=C(Nc1nc(/C=C/c2ccccc2)[nH]c(=O)n1)NS(=O)(=O)c1ccccc1Cl,0.249,0.587
Cc1nn(-c2ccccc2)c(N2CCCCC2)c1C=O,0.266,0.62
Cn1c2ccccc2c2nc3ccc([N+](=O)[O-])cc3cc21,0.249,0.639
Cc1cc(C)n(C(=O)c2ccccc2F)n1,0.251,0.635
CC(C)NCC(=O)NC12CC3CC(CC(C3)C1)C2,0.266,0.656
CCC1CCC(NCc2cccc(OC)c2OC)CC1 (configuration not stated),0.253,0.603
O=C1c2ccccc2C(=O)C1c1nc2ccccc2[nH]1,0.269,0.667
CC1(C)CC(n2c(NN)nc3c(c2=O)C2(CCCCC2)Cc2ccccc2-3)CCO1 (configuration not stated),0.255,0.631
COc1ccc(-c2c(C)[nH]n3c(=O)cc(-c4ccc([N+](=O)[O-])cc4)nc23)cc1,0.24,0.608
CCOc1ccc(C(=O)Nc2ccc(S(=O)(=O)Nc3nccs3)cc2)cc1,0.241,0.613
Cc1n[nH]c(=O)c2cc3c(C)n[nH]c(=O)c3cc12,0.259,0.622
COc1cccc(NC(=O)c2ccncc2)c1,0.261,0.618
CC1=C(C#N)C(c2ccc(N(C)C)cc2)C2=C(CCCC2=O)N1 (configuration not stated),0.248,0.638
Cc1cccc(-c2nc(-c3cccnc3)no2)c1,0.244,0.605
O=C(O)CSc1nccn1Cc1ccccc1,0.244,0.625
CC(=O)c1ccc(NS(=O)(=O)c2cc(S(=O)(=O)c3ccccc3)ccc2C)cc1,0.278,0.649
Cc1ccc(NC(=O)[C@@H]2C3C=CC(C3)[C@@H]2C(=O)O)c(C)c1 (some centres not stated),0.247,0.648

Compound,"plate-normalized OD600 growth (temperature: 15°C, 48 h)","plate-normalized OD600 growth (temperature: 37°C, 24 h)"
COc1ccc(N2C(=O)CC(N3CCN(c4ccc(F)cc4)CC3)C2=O)cc1 (configuration not stated),0.24,0.59
Cc1nc(C)c(-c2cc(C)c3c(C)nc(C)nc3n2)c(N)n1,0.252,0.617
Nc1nc(-c2ccco2)nc(-c2ccco2)n1,0.272,0.646
Fc1ccccc1OCCSc1ncnc2nc[nH]c12,0.258,0.613
CC(=O)c1ccc(OCCOc2ccc(C(C)=O)cc2)cc1,0.248,0.607
Cc1ccc(OCCCCc2c(C)n[nH]c2C)cc1,0.276,0.62
COc1ccc(S(=O)(=O)N2CCCC(C)C2)cc1 (configuration not stated),0.266,0.639
CN(Cc1ccccc1)C1CC(=O)N(c2ccc(C(=O)O)cc2)C1=O (configuration not stated),0.246,0.621
CC(=O)Nc1cccc(NC(=O)Nc2cccc(Cl)c2)c1,0.236,0.585
CCN(Cc1ccccc1)C(=O)Cc1ccccc1,0.262,0.642
CC1CCCC(C)N1C(=O)Cc1ccccc1 (configuration not stated),0.233,0.611
O=C1CCCc2c1nc(-c1cccc([N+](=O)[O-])c1)n2O,0.224,0.596
O=C(c1ccc(Br)o1)N1CCN(c2ccc([N+](=O)[O-])cc2)CC1,0.262,0.622
CC1(C)CC(=O)c2c(CC3CC(=O)NC(=O)C3)noc2C1,0.222,0.614
Brc1ccc(CN2CCN(Cc3ccc4c(c3)OCO4)CC2)s1,0.262,0.639
COc1cc(C)c(N)cc1C(C)C,0.226,0.6
Cn1cc(/C=C/c2nc3ccccc3c(=O)[nH]2)c2ccccc21,0.248,0.604
Cn1cccc1C1Nc2ccccc2NC2=C1C(=O)CC(C)(C)C2 (configuration not stated),0.222,0.609
COc1ccc2nc3c(nc2c1)C(=O)c1ccccc1-3,0.234,0.611
O=C(Nc1ccc(Oc2ccc(NC(=O)c3cccnc3)cc2)cc1)c1cccnc1,0.27,0.629
Cc1ccc(N2C(=O)CC(N3CCN(c4ccc([N+](=O)[O-])cc4)CC3)C2=O)c(C)c1 (configuration not stated),0.218,0.612
N#Cc1c(NC(=O)c2cc3ncc(Br)cn3n2)sc2c1CCCC2,0.263,0.623
CC(=O)c1sc(N2N=C(c3ccccc3)CC2c2ccccc2)nc1C (configuration not stated),0.254,0.656
CCSc1sc(CC)cc1C(N)=O,0.239,0.621

Compound,"plate-normalized OD600 growth (temperature: 15°C, 48 h)","plate-normalized OD600 growth (temperature: 37°C, 24 h)"
O=C(CC1Nc2ccccc2NC1=O)Nc1ccc(Cl)cc1 (configuration not stated),0.215,0.6
O=C(O)CCCC(=O)Nc1ccc(Cl)c(Cl)c1,0.247,0.602
CN(C)c1ccc(CN2CCc3ccccc3C2)cc1,0.244,0.619
COc1cccc(N2CCN(CC3CC4C=CC3C4)CC2)c1 (configuration not stated),0.296,0.627
Cc1n[nH]c(C)c1CCCCOc1ccc(Br)cc1,0.216,0.601
N#CC1=C(N)NC(SCC(=O)Nc2ccc(Br)cc2)=C(C#N)C12CCCCC2,0.252,0.586
Cc1[nH]nc2c1C(c1ccccc1I)C(C#N)=C(N)O2 (configuration not stated),0.233,0.613
CN1CCCC1CCNC1CC2CCC1C2 (configuration not stated),0.299,0.637
O=C1c2ccccc2C(=O)N1c1nccs1,0.239,0.622
O=C(Nc1ccccc1F)c1ccc([N+](=O)[O-])o1,0.201,0.592
COc1ccc(N(C(=O)c2ccc(F)cc2)C2=CC3CCC(C2)N3C)cc1 (configuration not stated),0.247,0.619
CN(CCCc1ccccc1)CCc1ccccn1,0.26,0.659
Cc1ccc(S(=O)(=O)N(CC(=O)O)c2cccc(Cl)c2)cc1,0.268,0.636
c1cncc(-c2nc3c4c5c(sc4ncn3n2)CCCC5)c1,0.261,0.628
CN1CCCN(Cc2cc(F)ccc2F)CC1,0.273,0.623
N#CC1=C(N)N2C(=C(C#N)C1c1c(F)cccc1Cl)Sc1ccccc12 (configuration not stated),0.27,0.622
COc1ccc(S(=O)(=O)N2CCCC2)cc1,0.219,0.612
CN1CCCN(Cc2cccc([N+](=O)[O-])c2)CC1,0.22,0.627
CCCN(CCO)Cc1ccccc1F,0.235,0.589
O=C(NC1C[C@@H]1c1ccccc1)[C@@H]1CC1c1ccccc1 (some centres not stated),0.272,0.63
CCc1ccccc1NS(=O)(=O)c1ccc(F)cc1,0.21,0.618
CSc1nc2sc3c(c2c(=O)n1C)CCCC3,0.246,0.618
NC(=O)CCC(=O)NC12CC3CC(CC(C3)C1)C2,0.227,0.599
